Source: PubChem
pAkt inh = inhibitors of Akt phosphorylation. Neuro2A IGF-stimulated pAkt S473 HTRF, 20 min; hits give low values. activity change, % for hits at 50 µM. 0.32% of 360,000 active. AID 651550; in the data active = activity change below about -80%; inconclusive = mostly about -51% to -80%; also: % is scaled to controls: 0 for no effect and ±100 for the full control effect
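Single-point screen (50 µM final compound) in Neuro2A cells stimulated 20 min with 6 nM IGF at 37 deg C. After lysis, Ser473-phosphorylated Akt read by HTRF (ex 330 nm, em 615/665 nm) as the 665/615 ratio.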
Abeta rescue = restores growth of yeast expressing A-beta42 peptide. yeast expressing A-beta42, growth rescue, OD600, 48 h; response scale: 0% DMSO, 100% iron-clioquinol control. 0.063% of 410,000 active. Potency, µM (top dose mostly 46.1 µM), usual class: activators. AID 1347071; also: potency is read from the fitted curve at half-maximal effect; nearly all actives have a fitted effect of over 55% in size
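Growth rescue measured by 600 nm absorbance after 48 h yeast culture at 30 C with compound. Values normalized between DMSO and an equimolar ferric chloride plus clioquinol control.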
aSyn rescue = rescues yeast growth from alpha-synuclein toxicity. Yeast expressing alpha-synuclein, growth rescue, BacTiter-Glo, 24 h. Potency, µM (doses to about 46.1 µM), for inactives: top-dose growth rescue (activation), hits mostly activators. 0.14% of 370,000 active. AID 652106; also: potency is read from the fitted curve at half-maximal effect; % of control where 0% means no effect; nearly all actives have a fitted effect of over 65% in size
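Screening used galactose-induced yeast with toxic alpha-synuclein levels, exposed to compound for 24 hr at 30 deg C. Cell growth, read with BacTiter-Glo luminescence, gave the measured signal.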
TDP43 rescue = inhibitors of TDP-43 toxicity in yeast. TDP-43 expressing yeast growth rescue, BacTiter-Glo, 24 h. 1.8% of 410,000 active. Potency, µM (titrated, usually from 46.1 µM), inactives show top-dose growth rescue (activation), usual class: activators; also: potency is read from the fitted curve at half-maximal effect; % of control where 0% means no effect; nearly all actives have a fitted effect of over 50% in size
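Readout is BacTiter-Glo luminescence of cell growth, so inhibitors register as activators. TDP-43-expressing yeast at OD600=0.02 in galactose medium, after raffinose pregrowth to mid-log, were incubated with compound for 24 hr at 30 deg C.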
FUS suppressor = FUS proteinopathy suppression in yeast. AID 1347120. S. cerevisiae FUS-expressing, growth rescue, OD600, 24 h. 0.24% of 390,000 active. Potency, µM (top dose mostly 76.6 µM), hits mostly activators;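 also: potency is read from the fitted curve at half-maximal effect; plate controls were DMSO vehicle for no effect and reference control for full effect; nearly all actives have a fitted effect of over 55% in size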
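FUS-expressing yeast, raffinose-pregrown, induced in 2% galactose minimal medium at OD 0.005; compounds in a dilution series, 24hr at 30C. Growth restoration read as absorbance at 600 nm. CP55940 positive control, DMSO negative.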
An asterisk follows results filed as active; [ ] = dose if it differs, or a comment. An excerpt weighted towards active compounds, which were near 2.3% of everything screened. Unless noted, calls follow the shape of the dose curve; as a rule, active = well fitted curve in the direction sought with a large enough effect; inconclusive = small, poorly fitted or top-dose-only effect, or another doubt; inactive = no such curve, though single readings can be large; an effect the other way counts as inactive or inconclusive.

Screening O=C(CCCOc1cccc(Br)c1)NCCOc1ccccc1 returned pAkt inh inactive, Abeta rescue inactive, aSyn rescue 9.6%, TDP43 rescue 12.6µM* and FUS suppressor inactive.
O=C(O)C1CSC2(c3ccc4c(c3)OCCO4)CCC(=O)N12 (configuration not stated) was read as pAkt inh -114.8%*, Abeta rescue inactive, aSyn rescue 7.2%, TDP43 rescue -3.1% and FUS suppressor inactive.
Screening COc1ccc(/C=C/c2nc(N)nc(-c3ccccc3O)n2)cc1OC returned pAkt inh inactive, Abeta rescue inactive, aSyn rescue 13.2% and TDP43 rescue 15.8µM*.
CN(C)/[N+]([O-])=N/Oc1ccc([N+](=O)[O-])cc1[N+](=O)[O-] was read as aSyn rescue -47.2%.
Screening O=C(NCc1ccc(C(=O)N2CCOCC2)cc1)c1cccc(Br)c1 returned FUS suppressor inactive.
Screening O=C(Cc1ccccc1F)Nc1nc(-c2ccc(F)cc2)cs1 returned pAkt inh inactive, Abeta rescue inactive, aSyn rescue -6.6%, TDP43 rescue 12.6µM* and FUS suppressor inactive.
Cc1c(C(=O)NCc2ccc3c(c2)OCO3)oc2ccc(S(=O)(=O)N3CCC(C)CC3)cc12 was read as pAkt inh inactive, Abeta rescue inactive, aSyn rescue 12.0%, TDP43 rescue 9.3% and FUS suppressor inactive.
Screening CC(=O)c1ccc(NC(=O)C2CCN(S(=O)(=O)c3ccc4[nH]c5c(c4c3)CCCCC5)CC2)cc1 returned Abeta rescue inactive, TDP43 rescue 14.9% and FUS suppressor inactive.
O=[N+]([O-])c1cc(C(F)(F)F)ccc1Oc1cccnc1[N+](=O)[O-] was read as pAkt inh inactive, Abeta rescue inactive, aSyn rescue -1.7%, TDP43 rescue -6.9%[0.397 µM] and FUS suppressor inactive.
`O=C(Oc1cccc(NC(=O)c2ccccc2Cl)c1)c1ccc([N+](=O)[O-])cc1` gave pAkt inh inactive, Abeta rescue inactive, aSyn rescue 15.2%, TDP43 rescue 12.6µM* and FUS suppressor inactive.
`CCCc1cc(=O)[nH]c(Nc2ccc(C)c(O)c2)n1` gave Abeta rescue inactive, TDP43 rescue 10.0% and FUS suppressor inactive.
CCOC(=O)C1=CCN(S(=O)(=O)c2ccc(C)cc2)C1c1ccccc1 (configuration not stated) was read as pAkt inh inactive, Abeta rescue inactive, aSyn rescue 5.6%, TDP43 rescue 13.0% and FUS suppressor inactive.
`COc1cc2c(NC3CCN(C)CC3)nc(N3CCCN(C)CC3)nc2cc1OCC1CCCCN1` (configuration not stated) gave aSyn rescue 9.5%.
Screening Fc1ccc(-c2noc3ncnc(N4CCN(c5ccccc5)CC4)c23)cc1 returned Abeta rescue inactive, aSyn rescue -7.5%, TDP43 rescue 25.1µM* and FUS suppressor inactive.
COc1ccc(Cn2nc3n(c2=O)-c2ccccc2OC3)cc1 was read as Abeta rescue inactive, TDP43 rescue 14.1µM* and FUS suppressor inactive.
Cc1ccc(S(=O)(=O)N2CCC(C)CC2)c([N+](=O)[O-])c1 was read as pAkt inh inactive, Abeta rescue inactive, aSyn rescue 14.1%, TDP43 rescue 17.8µM* and FUS suppressor inactive.
`Cc1cc(=O)n(CC=C(Cl)Cl)c2ccccc12` gave pAkt inh inactive, Abeta rescue inactive, aSyn rescue 8.4%, TDP43 rescue 12.6µM* and FUS suppressor inconclusive.
CCn1c(C(=O)NCc2ccccc2)cc2sc(Cl)cc21 was read as Abeta rescue inactive, TDP43 rescue inconclusive and FUS suppressor inactive.
Screening COc1ccc(-c2nc3nc(C)cc(Nc4ccc(C(C)=O)cc4)n3n2)cc1 returned Abeta rescue inactive, TDP43 rescue 29.8% and FUS suppressor inactive.
`CCOc1ccc(-c2[nH]ncc2-c2ccc(Cl)cc2)c(O)c1` gave pAkt inh inactive, Abeta rescue inactive, aSyn rescue -45.6%, TDP43 rescue 35.5µM* and FUS suppressor inactive.
O=C(c1ccc(S(=O)(=O)N2CCCCC2)cc1)N1CCCc2ccccc21 was read as pAkt inh -107.5%*, Abeta rescue inactive, aSyn rescue 2.6%, TDP43 rescue inconclusive and FUS suppressor inactive.
COc1ccc(-c2ccc(C(=O)NCc3ccncc3)c3occc23)c(C)c1 was read as pAkt inh inactive, Abeta rescue inactive, aSyn rescue 16.2%, TDP43 rescue 15.2% and FUS suppressor inactive.
`Brc1ccccc1-c1nnc(-c2cccnc2)o1` gave pAkt inh inactive, Abeta rescue inactive, aSyn rescue -0.2%, TDP43 rescue 15.8µM* and FUS suppressor inactive.
Screening Cc1ccccc1NS(=O)(=O)c1ccc(C(=O)N2CCN(c3ccccc3O)CC2)cc1 returned pAkt inh inactive, Abeta rescue inactive, aSyn rescue -1.3% and TDP43 rescue 18.5%.
Cc1cc(C)cc(NC(=O)C(=O)NC(C)c2ccccc2)c1 (configuration not stated) was read as Abeta rescue inactive, TDP43 rescue 3.8% and FUS suppressor inactive.
`CCOc1cc2c(c3c1C(c1ccccc1)N(S(=O)(=O)c1ccc(C)cc1)C3)C(=O)C=CC2=O` (configuration not stated) gave pAkt inh inactive, Abeta rescue inactive, aSyn rescue -2.9%, TDP43 rescue 12.6µM* and FUS suppressor inactive.
CC1=NNC(=O)/C1=C\c1cn(-c2ccccc2)nc1-c1ccc(Cl)cc1 was read as pAkt inh inactive, Abeta rescue inactive, aSyn rescue -26.4% and TDP43 rescue 10µM*.
`COc1ccc(-c2nnc(-c3ccc(N)cc3)o2)cc1` gave pAkt inh inactive, Abeta rescue inactive, aSyn rescue 5.0%, TDP43 rescue 10µM* and FUS suppressor inactive.
For CCCCCOc1ccc(OC(=O)c2ccncc2)cc1 the results were pAkt inh inactive, Abeta rescue inactive, aSyn rescue -6.4%, TDP43 rescue 35.5µM* and FUS suppressor inactive.
Screening CCc1ccc(CNC(=O)c2cnc3sc(N4CCOCC4)nn3c2=O)cc1 returned Abeta rescue inactive, TDP43 rescue 19.6% and FUS suppressor inactive.
Screening COC(=O)c1sccc1NC(=O)Nc1ccc(C)c(C)c1 returned pAkt inh inactive, Abeta rescue inactive, aSyn rescue -27.3%, TDP43 rescue 12.6µM* and FUS suppressor inactive.
